biological target: Hexose transporter 1 (Plasmodium falciparum) (UniProt O97467); experiment: ST_JUDE_LEISH: Cytotoxicity at 2uM final concentration against transgenic Leishmania Mexicana promastigotes LmPfHT that are glucose transport deficient and complemented with the Plasmodium falciparum hexose transporter. Activity is measured by DNA content using SYBR green in vitro; type: functional

Structure (SMILES)	inhibition [%]
Cc1ccc(C(=O)NC2CC2)cc1-c1ccc2c(cnn2S(=O)(=O)c2ccc(F)cc2)c1	3.78
Cc1cc(NC(=O)NCCN2CCC(NS(=O)(=O)c3ccc(Br)cc3)C2)c2ccccc2n1 (centres undefined)	3.86
CCCCNCc1ccc(-c2nc(CN(CCCN3CCN(C)CC3)C(=O)Nc3cccc(Cl)c3)cs2)cc1	9.93
COc1cccc(CNC[C@@H](O)[C@H](Cc2ccccc2)NC(=O)c2cc(NC(C)C)cc(N3CCCCS3(=O)=O)c2)c1	1.05
COc1ccc(-c2ccc3c(-c4cccc(S(C)(=O)=O)c4)cnc(N)c3c2)cc1	1
CCc1ccc(CN2CCC(C(=O)Nc3ccc(-c4nc5ccccc5[nH]4)cc3)CC2)o1	39.6
CN(C)CCNC(=O)[C@H](Cc1ccccc1)NC(=O)c1ccc(O)c(-c2ccc(Cl)c(Cl)c2)c1	1.18
CO/C(=C\C=C\c1cc2cc(Cl)c(Cl)cc2[nH]1)C(=O)NCCCNC12CC3CC(CC(C3)C1)C2	1.55
CC(C)(C)c1cc(CN2CCN(Cc3ccccc3)CC2)cc(C(C)(C)C)c1O	2.9
Cc1cc(C)n(Cc2ccc(C(=O)NCC3CCCCC3)cc2)n1	2.07
O=C(/C=C/c1ccc(Cl)c(Cl)c1)NCCCCCN1CCC(NC(=S)Nc2ccc(Cl)c(Cl)c2)CC1	5.09
Cc1ccc(C(=O)Nc2ccc(C)c(OC3CCN(CCC(C)C)C3)c2)cc1 (centres undefined)	8.98
O=C(NC1CCN(CC2(c3ccccc3F)CCCC2)CC1)c1cc[nH]n1	1.54
Nc1nc(N)c2cc3ccc(OCc4ccccc4)cc3nc2n1	9.05
COc1ccccc1/C=C/C(=O)N(C)C1CCN(CCCCCNC(=O)/C=C/c2ccc(Cl)c(Cl)c2)CC1	2.77
CC(C)N(Cc1ccc(-c2ccc(C(F)(F)F)cc2)cc1)C(=O)Cn1c(SCc2cccc(F)c2F)cc(=O)c2cc(CN3CCCCC3)ccc21	1.78
C=Cc1cc(NC(=O)N2CCc3cc(OC)c(C(F)(F)F)cc32)cc(-c2cccnc2)c1	-1.84
O=C(NCC1CCC(CNCCCc2ccccc2)CC1)c1cc(Cl)cc(Cl)c1 (centres undefined)	0.53
COc1ccc(CCNC(=O)c2cc(C)ccc2O)cc1-c1ccc(C(C)(C)C)cc1	2.89
COCCn1c(-c2cccc(Cl)c2)nn(-c2ccc([N+](=O)[O-])cc2C#N)c1=S	-0.81
COc1ccc(C=C2SC(=O)N=C2Nc2ccccc2)c(OC)c1	5.61
O=C(Nc1ccccc1O)C1CCN(c2ncnc3cc(-c4ccc(F)cc4)sc23)CC1	2.48
Cc1cc(-c2ccc3c(c2)CCN(CCC2CCC(NC(=O)/C=C/c4ccccc4F)CC2)CC3)on1 (centres undefined)	6.81
N#Cc1cccc(C(=O)Nc2cccc(-c3ccc(CN4CCCC4)cc3)c2)c1	2.56
CN(C)CCOc1cc(NC(=O)Nc2ccc(Cl)cc2C(F)(F)F)ccc1I	1.15

biological target: Glucose transporter (Leishmania mexicana) (UniProt O61059); experiment: ST_JUDE_LEISH: Cytotoxicity at 2uM final concentration against transgenic Leishmania Mexicana promastigotes LmGT2 that are glucose transport deficient and complemented with the L. Mexicana glucose transporter 2. Activity is measured by DNA content using SYBR green in vitro; type: functional

Structure (SMILES)	inhibition [%]
CCNc1cc(C)nc(Nc2ccc(NC(=O)C3CCCC3)cc2)n1	3.57
CCOc1cc(C(=O)N[C@@H](Cc2ccccc2)[C@H](O)CNCc2cccc(OC)c2)cc(N2CCCCS2(=O)=O)c1	3.08
CCn1c(-c2nonc2N)nc2c(-c3cc4ccccc4s3)ncc(C(=O)N3CCC(N)C3)c21 (centres undefined)	10.9
COc1cc(NC(=O)c2ccc(-c3ccc(C(C)=O)cc3)s2)ccc1OCCN1CCCC1	1.4
COc1ccc(Nc2nc(NN=Cc3cc(Br)c(O)cc3O)nc(Nc3ccc([N+](=O)[O-])cc3)n2)cc1	1.09
CCN(CC)/C(=N/C(=N)NCc1ccc(Cl)cc1Cl)NCCCCCCN/C(=N\C(=N)NCc1ccc(Cl)cc1Cl)N(CC)CC	1.51
O=C(Nc1ccncc1)c1cc(C(=O)Nc2ccncc2)cc([N+](=O)[O-])c1	-0.41
Cc1ccc(NC(=O)c2cccc(C#N)c2)cc1-c1ccc(C(=O)Nc2ccncc2)cc1	4.44
COc1ccc(NC(=O)[C@H](Cc2ccccc2)Nc2cc(C)nc(Nc3ccccc3)n2)cc1	10.4
COCCN(C(=O)Cc1cccs1)C(C(=O)NCc1ccc(OC)cc1)c1ccc(C(C)C)cc1 (centres undefined)	-0.76
CCN(CC)CCN(Cc1ccc(-c2ccc(C(F)(F)F)cc2)nc1)C(=O)Cn1c(SCc2ccc(F)cc2)nc(=O)c2sccc21	1.84
Cc1cc(NCCc2ccccc2)nc(NC(=N)Nc2cccc(Cl)c2)n1	0.63
CC(C)C(NC(=O)Cc1cccc2ccccc12)C(=O)Nc1cccc(C#N)c1 (centres undefined)	2.76
COc1cc2nc(NCCN3CCOCC3)n3nc(-c4ccccc4)nc3c2cc1OC	5.62
Cc1ccc(C(=O)NC2CC2)cc1-c1ccc2c(cnn2S(=O)(=O)c2ccc(F)cc2)c1	0.4
Cc1cc(NC(=O)NCCN2CCC(NS(=O)(=O)c3ccc(Br)cc3)C2)c2ccccc2n1 (centres undefined)	3.49
CCCCNCc1ccc(-c2nc(CN(CCCN3CCN(C)CC3)C(=O)Nc3cccc(Cl)c3)cs2)cc1	5.61
COc1cccc(CNC[C@@H](O)[C@H](Cc2ccccc2)NC(=O)c2cc(NC(C)C)cc(N3CCCCS3(=O)=O)c2)c1	0.68
COc1ccc(-c2ccc3c(-c4cccc(S(C)(=O)=O)c4)cnc(N)c3c2)cc1	0.45
CCc1ccc(CN2CCC(C(=O)Nc3ccc(-c4nc5ccccc5[nH]4)cc3)CC2)o1	25.7

Structure (SMILES)	inhibition [%]
CN(C)CCNC(=O)[C@H](Cc1ccccc1)NC(=O)c1ccc(O)c(-c2ccc(Cl)c(Cl)c2)c1	-2.32
CO/C(=C\C=C\c1cc2cc(Cl)c(Cl)cc2[nH]1)C(=O)NCCCNC12CC3CC(CC(C3)C1)C2	0.89
CC(C)(C)c1cc(CN2CCN(Cc3ccccc3)CC2)cc(C(C)(C)C)c1O	2.7
Cc1cc(C)n(Cc2ccc(C(=O)NCC3CCCCC3)cc2)n1	2.61
O=C(/C=C/c1ccc(Cl)c(Cl)c1)NCCCCCN1CCC(NC(=S)Nc2ccc(Cl)c(Cl)c2)CC1	3.5
Cc1ccc(C(=O)Nc2ccc(C)c(OC3CCN(CCC(C)C)C3)c2)cc1 (centres undefined)	5.85
O=C(NC1CCN(CC2(c3ccccc3F)CCCC2)CC1)c1cc[nH]n1	1.89
Nc1nc(N)c2cc3ccc(OCc4ccccc4)cc3nc2n1	6.89
COc1ccccc1/C=C/C(=O)N(C)C1CCN(CCCCCNC(=O)/C=C/c2ccc(Cl)c(Cl)c2)CC1	5.48
CC(C)N(Cc1ccc(-c2ccc(C(F)(F)F)cc2)cc1)C(=O)Cn1c(SCc2cccc(F)c2F)cc(=O)c2cc(CN3CCCCC3)ccc21	3.27
C=Cc1cc(NC(=O)N2CCc3cc(OC)c(C(F)(F)F)cc32)cc(-c2cccnc2)c1	-1.09
O=C(NCC1CCC(CNCCCc2ccccc2)CC1)c1cc(Cl)cc(Cl)c1 (centres undefined)	1.72
COc1ccc(CCNC(=O)c2cc(C)ccc2O)cc1-c1ccc(C(C)(C)C)cc1	4.35
COCCn1c(-c2cccc(Cl)c2)nn(-c2ccc([N+](=O)[O-])cc2C#N)c1=S	3.5
COc1ccc(C=C2SC(=O)N=C2Nc2ccccc2)c(OC)c1	2.58
O=C(Nc1ccccc1O)C1CCN(c2ncnc3cc(-c4ccc(F)cc4)sc23)CC1	-2.46
Cc1cc(-c2ccc3c(c2)CCN(CCC2CCC(NC(=O)/C=C/c4ccccc4F)CC2)CC3)on1 (centres undefined)	12.2
N#Cc1cccc(C(=O)Nc2cccc(-c3ccc(CN4CCCC4)cc3)c2)c1	2.89
CN(C)CCOc1cc(NC(=O)Nc2ccc(Cl)cc2C(F)(F)F)ccc1I	-3.2

Reference: ChEMBL document CHEMBL3433997, “St. Jude Leishmania screening dataset” (2016)
